For 21 compounds, outcome results are on record in PubChem BioAssay AID720492 (Broad Institute, 2013).

Calls of active or inactive are those of the source.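 The calls were made as follows: active = unnormalized dose curve rising to cross level 40 at or below the top tested dose; inconclusive = flat fit at moderately raised activity, or poor fit; inactive = the rest.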

The test in a line: miR-27b level by RT-PCR, dose response, miR-122 / miR-27b project, Huh7 cells, cherry-pick, activator set (AID 720492). Conditions: Huh7 miR-27b levels, qRT-PCR, 48 h; series mostly up to 35 µM.
For `CNC[C@@H]1Oc2cc(C#CC3CCCCC3)ccc2S(=O)(=O)N([C@@H](C)CO)C[C@@H]1C`, the result was inactive. With `C[C@@H]1CN([C@H](C)CO)S(=O)(=O)c2ccc(/C=C/c3ccccc3)cc2O[C@@H]1CN(C)C(=O)c1cccnc1` the entry was “inactive”; with `CN1C(=O)c2cc(NC(=O)c3cccc(F)c3)ccc2OC[C@H]2O[C@@H](CC(=O)O)CC[C@@H]21`, “inactive”. In the case of `COCC(=O)N(C)C[C@H]1Oc2cc(C#Cc3cccnc3)ccc2S(=O)(=O)N([C@@H](C)CO)C[C@H]1C` it was “inactive”. With `COCC(=O)N(C)C[C@H]1Oc2cc(-c3ccc(C#N)cc3)ccc2S(=O)(=O)N([C@@H](C)CO)C[C@H]1C` the entry was “inactive”; with `CCCC#Cc1ccc2c(c1)O[C@H](CN(C)C(=O)c1ccncc1)[C@H](C)CN([C@@H](C)CO)S2(=O)=O`, “inactive”.

`COCC(=O)N(C)C[C@H]1Oc2cc(-c3ccc(C#N)cc3)ccc2S(=O)(=O)N([C@H](C)CO)C[C@H]1C`: the compound was classed as inactive.

As to `C[C@H]1CN([C@@H](C)CO)S(=O)(=O)c2ccc(C#Cc3ccncc3)cc2O[C@H]1CN(C)C(=O)C1CCOCC1`, the compound was called inactive. Regarding `CCCC#Cc1ccc2c(c1)O[C@H](CN(C)C(=O)COC)[C@H](C)CN([C@@H](C)CO)S2(=O)=O`, the compound was called inactive. With `CO[C@@H]1CN(C)C(=O)c2cc(NC(=O)c3cccc(Oc4ccccc4)c3)ccc2OC[C@H](C)NC[C@@H]1C` the entry was “inactive”. As for `CN1C(=O)c2cc(NC(=O)c3cccc(F)c3)ccc2OC[C@@H]2O[C@H](CC(=O)O)CC[C@H]21`, the call was inactive. As for `COCC(=O)N(C)C[C@H]1Oc2cc(-c3ccccc3F)ccc2S(=O)(=O)N([C@@H](C)CO)C[C@H]1C`, the result was inactive. With `COCC(=O)N(C)C[C@H]1Oc2cc(C#Cc3cccnc3)ccc2S(=O)(=O)N([C@H](C)CO)C[C@H]1C` the entry was “inactive”; with `C[C@@H]1CN([C@H](C)CO)S(=O)(=O)c2ccc(C#Cc3ccncc3)cc2O[C@H]1CN(C)C(=O)C1CCOCC1`, “inactive”.

Regarding `CN1C(=O)c2cc(NC(=O)c3cccc(F)c3)ccc2OC[C@H]2O[C@H](CC(=O)O)CC[C@@H]21`, the outcome was inactive.

Regarding `COc1ccc(-c2cnc3c(c2)C(=O)N([C@@H](C)CO)C[C@H](C)[C@H](CN(C)S(=O)(=O)c2ccc(OC)cc2)O3)cc1`, the compound was called inactive. With `CO[C@@H]1CN(C)C(=O)c2cc(NC(=O)c3ccc4c(c3)OCO4)ccc2OC[C@H](C)NC[C@@H]1C` the entry was “inactive”; with `C[C@H]1CN([C@@H](C)CO)C(=O)c2cc(-c3ccc(C#N)cc3)cnc2O[C@H]1CN(C)Cc1cncnc1`, “inactive”; with `C[C@H]1CN([C@@H](C)CO)S(=O)(=O)c2ccc(C#Cc3ccncc3)cc2O[C@@H]1CN(C)C(=O)C1CCOCC1`, “inactive”. With `CN1C(=O)c2cc(NC(=O)c3cccc(F)c3)ccc2OC[C@@H]2O[C@@H](CC(=O)O)CC[C@H]21` the entry was “inactive”; with `C[C@@H]1CN([C@@H](C)CO)S(=O)(=O)c2ccc(C#Cc3ccncc3)cc2O[C@H]1CN(C)C(=O)C1CCOCC1`, “inactive”.
